Records with an inconclusive call do not appear. A call without a number means that no potency is given here. Activity calls are given as the source filed them. Unless noted, calls follow the shape of the full dose curve.

Experiment [1] in a line: Primary qHTS for inhibitors of MERS-S pseudo-typed particle cell entry (AID 1479149). Also: nearly all actives have a fitted effect of over 60% in size. Also: potency is read from the fitted curve at half-maximal effect.
Experiment [2] can be described thus: Primary qHTS for Vero E6 cytotoxicity: counterscreen for inhibitors of SARS-S pseudo-typed particle cell entry (AID 1479150). Also: potency is read from the fitted curve at half-maximal effect.
The nature of experiment [3]: Primary qHTS for inhibitors of La Crosse Virus (LACV) - induced cell death in SH-SY5Y cells (AID 1508616; active = well fitted curve in the direction sought with a large enough effect; an effect the other way counts as inactive or inconclusive;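 also: top concentration of the series differs between compounds; higher means more rescue of cells from virus-induced death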). The method, boiled down: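 Cytopathicity rescue screen: compounds pinned onto SH-SY5Y cells, which are then infected with LACV (MOI 0.01) and held 6 days at 37C. Percent activity is scaled between infected DMSO control and uninfected DMSO control.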
Experiment [4] in a line: Primary qHTS for small molecule stabilizers of the endoplasmic reticulum resident proteome: Secreted ER Calcium Modulated Protein (SERCaMP) assay (AID 1508630; active = well fitted curve in the direction sought with a large enough effect; an effect the other way counts as inactive or inconclusive). The gist of the method:
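The SH-SY5Y reporter protocol was run at 3 concentrations up to 38.3 uM (primary) or 11 concentrations (follow-up): 16 h compound, 100 nM thapsigargin for 4 h, then extracellular luciferase luminescence.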

Experiment [5] can be described thus: A High-Content qHTS Against Drug Library for the Identification of Small Molecules that Inhibit DYT1 Early Onset Primary Dystonia-Associated Cell Pathology (AID 1645839). Also: series mostly up to about 46 µM. The method, boiled down: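 Cells were seeded and left for 24 h, then dosed with compound alongside tetracycline induction of mutant EGFP-TorsinA. They were incubated for 48 h, fixed in 4% paraformaldehyde, permeabilized and imaged for mislocalization (%pathology) and cell count.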

Experiment [6] is described as follows: Confirmatory qHTS for activators (rescue) of SARS-CoV-2 Cytopathic Effect (CPE) (AID 1508606). Also: potency is read from the fitted curve at half-maximal effect; nearly all actives have a fitted effect of over 70% in size.
Experiment [7] in a line: Confirmatory qHTS for VERO E6 Cytotoxicity Assay: Counterscreen for SARS-CoV-2 CPE Assay (AID 1508605). Also: series mostly up to about 20 µM; nearly all actives have a fitted effect of over 60% in size.
Experiment [8] deals with Calcium and integrin-binding protein 1 (Homo sapiens) (UniProt Q99828). The experiment can be described thus: Primary qHTS for Identification of Calcium Integrin Binding Protein 1 (CIB1) Competitor (AID 1508620; active = well fitted curve in the direction sought with a large enough effect; an effect the other way counts as inactive or inconclusive;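 also: GST tagged CIB1 binding a fluorescein labelled alphaIIb integrin peptide tracer; top concentration of the series differs between compounds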). The method, boiled down:
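Fluorescence polarization competition: GST-tagged CIB1 (1 uM final) preincubated with compound 15 min at room temperature, then FITC-labelled alphaIIb peptide (100 nM final) added. After 15 min at room temperature, polarization read at Ex 480/Em 540.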

Experiment [9] can be described thus: Primary qHTS for Huh7 cytotoxicity: counterscreen for inhibitors of MERS-S pseudotyped particle cell entry (AID 1479147).

Calcium and integrin-binding protein 1 (Homo sapiens), sequence (Q99828 whole entry, looked up): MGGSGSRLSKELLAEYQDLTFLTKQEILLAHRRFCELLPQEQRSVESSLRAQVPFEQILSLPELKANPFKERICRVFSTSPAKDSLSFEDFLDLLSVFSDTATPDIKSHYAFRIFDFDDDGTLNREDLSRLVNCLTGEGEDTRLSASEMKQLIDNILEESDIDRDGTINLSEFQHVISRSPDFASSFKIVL

As to `CCC(C)n1ncn(-c2ccc(N3CCN(c4ccc(OC[C@H]5CO[C@](Cn6cncn6)(c6ccc(Cl)cc6Cl)O5)cc4)CC3)cc2)c1=O` (some centres not stated), in experiment [1], the Potency is 2.51 µM (active). For the same molecule, the Potency entry in [2] was “inactive”.
With `N[C@@H](Cc1ccc(Oc2cc(I)c(O)c(I)c2)c(I)c1)C(=O)O`, the Potency result in experiment [3] and in experiment [5] was “inactive” in each case. In addition, in [4], the result was inactive.
As for `CC(=O)Oc1ccccc1C(=O)Nc1ncc([N+](=O)[O-])s1`, the Potency was 5.62 µM (active) in experiment [1], 28.2 µM (active) in experiment [2] and 5.01 µM (active) in [6].
As to `CN(Cc1cnc2nc(N)nc(N)c2n1)c1ccc(C(=O)N[C@@H](CCC(=O)O)C(=O)O)cc1`, in experiment [1], the Potency result was “inactive”.
In the case of `CN1CCN(CCCN2c3ccccc3Sc3ccc(C(F)(F)F)cc32)CC1`, the Potency in [1] was 28.2 µM (active). In [2], the Potency result was “inactive”.
For the molecule `CCC1=C[C@@H]2CN(C1)Cc1c([nH]c3ccccc13)[C@@](C(=O)OC)(c1cc3c(cc1OC)N(C)[C@H]1[C@@](O)(C(=O)OC)[C@H](OC(C)=O)[C@]4(CC)C=CCN5CC[C@]31[C@@H]54)C2`, the Potency in experiment [1] was 3.16 µM (active).
For `CN(C)C(=O)C(CCN1CCC(O)(c2ccc(Cl)cc2)CC1)(c1ccccc1)c1ccccc1`, the Potency result in experiment [2] and in experiment [7] was “inactive” each time.
As to `Cc1sc2c(c1C)C(c1ccc(Cl)cc1)=N[C@@H](CC(=O)OC(C)(C)C)c1nnc(C)n1-2`, in experiment [8], the Potency entry is “inactive”. Besides, the result in experiment [4] was inactive.
Turning to `CC1(CN2CCC(n3c(=O)[nH]c4ccccc43)CC2)OCc2ccccc2-n2cccc21` (configuration not stated), in [7], the Potency entry is “inactive”.
Turning to `COc1ccccc1OCCNCC(O)COc1cccc2[nH]c3ccccc3c12` (configuration not stated), the Potency entry in [9], in [2] and in experiment [7] was “inactive” each time. In experiment [6], the Potency is 10 µM (active).
Take `OCCN1CCN(CCCN2c3ccccc3Sc3ccc(C(F)(F)F)cc32)CC1`: in experiment [2], the Potency entry was “inactive”.

The values are drawn from PubChem BioAssay (NCATS).
